From PubChem BioAssay AID493085 (Broad Institute, 2011)
Out of some 2,400 compounds screened, about 360 (15%) were called active. Inconclusive results (about 5%) are left out.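 The calls were made as follows: active = falling-signal curve with half-maximal concentration at or below ten times the top tested dose; inconclusive = flat fit at 30 to 70% inhibition, or poor fit; inactive = signal rise, flat within 30%, or potency beyond limit.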 A selection follows. Entries with a potency or affinity are not part of this list.

experiment: dox-induced RFP signal loss in R4-3T3 cells – cell-based, NIH3T3 R4, HSE-GFP and Tet-On RFP, cherry-pick, set 3, dose response (AID 493085); conditions: NIH3T3 R4 HSE-GFP/Tet-RFP reporter, fluorescence, 48 h; series mostly up to 19.5 µM;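 also: cells heat shocked 2 h at 42 °C with doxycycline to induce reporters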

SMILES | outcome
COc1ccc(CNC(=O)CCCNC(=O)c2ccc(Cl)cc2)cc1OC | inactive
COC(=O)c1cc(S(=O)(=O)NCc2ccc(F)cc2)cn1C | inactive
Cc1ccc(C(=O)O/N=C(\N)c2ccccn2)c(C)c1 | inactive
CC(C)(C)C(=O)Nc1ccc(-c2cc3cc(Cl)ccc3o2)cc1 | inactive
CC1CCN(S(=O)(=O)c2ccc(C(=O)Nc3nnc(-c4ccccn4)o3)cc2)CC1 | inactive
CCS(=O)(=O)c1ncc(Cl)c(C(=O)Nc2ccc(C)cc2)n1 | inactive
CN1CCN(S(=O)(=O)c2ccc(Oc3ccc(F)c(Cl)c3)nc2)CC1 | inactive
CCc1ccc(OC(C)C(=O)N(Cc2ccco2)C2CCS(=O)(=O)C2)cc1 (stereo unspecified) | inactive
Cc1ncc([N+](=O)[O-])n1CC(=O)Nc1ccc(F)cc1 | inactive
O=C(Cn1nc(-c2ccc(Cl)cc2)ccc1=O)NCC1CCCO1 (stereo unspecified) | inactive
Cc1cc(Nc2cccc(Cl)c2)nc(-c2ccccc2O)n1 | inactive
O=C(O)c1cccc(Nc2ccnc(Nc3cccc(C(=O)O)c3)n2)c1 | inactive
CCOc1cc(CNCC2CCCN2CC)cc(Cl)c1OC (stereo unspecified) | inactive
COc1ccc(-c2cn(-c3ccccc3)nc2CO)cc1 | inactive
Cn1ccnc1C1CCCCN1C(=O)c1cc(COc2ccc(F)cc2Cl)on1 (stereo unspecified) | inactive
Cc1cc(=O)n2[nH]c(=O)c(N=Nc3ccccc3)c2[nH]1 | inactive
CN(C)c1ccc(C(=S)Nc2ccccc2)cc1 | inactive
CN(C)c1ccc(/C=N/NC(=O)C2COc3ccccc3O2)o1 (stereo unspecified) | inactive
Cc1ccc(Cl)cc1NC(=O)C1COc2ccccc2O1 (stereo unspecified) | inactive
Cc1ccc(O)c(/C=N/NC(=O)CN2CCCC2)c1 | inactive
NCCCC[C@@H](C(=O)N1CCNCC1)n1cc([C@@H](N)CO)nn1 | inactive
COc1ccc(OC)c(C(=O)c2ccc(C(=O)O)cc2)c1 | inactive
COc1ccc(C(=O)c2c[nH]cc2-c2ccccc2)cc1 | inactive
Cc1cn2c(nc(=O)c3cccnc32)s1 | inactive

SMILES | outcome
Cc1ccc(S(=O)(=O)N2CCC(C)CC2)cc1[N+](=O)[O-] | inactive
COc1ccc(C(=O)N/C(=C\c2cccs2)c2nc3ccccc3[nH]2)cc1OC | inactive
Cn1c(N2CCOCC2)nc(-c2ccccc2)c1-c1ccccc1 | inactive
C=CCc1c(C)nc2c(-c3ccccc3)cnn2c1N1CCOCC1 | inactive
C=CCn1c(C)cc(C(=O)COC(=O)CNC(=O)c2ccccc2)c1C | inactive
O=C(COC(=O)c1cc[n+]([O-])cc1)Nc1cccc(Cl)c1Cl | inactive
CNC(=O)COC(=O)c1ccccc1C(=O)c1ccc(Cl)c([N+](=O)[O-])c1 | inactive
CC(C)(C)c1ccc(/C=C(\C#N)C(=O)Nc2ccccn2)cc1 | inactive
COc1cc(C(C(=O)NCc2ccccc2)N(Cc2ccco2)C(=O)c2cnccn2)cc(OC)c1OC (stereo unspecified) | inactive
COc1ccc2cc3c(N)nn(C(=O)Cc4c[nH]c5ccccc45)c3nc2c1 | inactive
CSc1cccc(NC(=S)N2CCC(N(C)C3CCCC3)CC2)c1 | inactive
CS(=O)(=O)c1ccc(NC(=O)c2ccc3c(c2)S(=O)(=O)N=C2CCCCCN23)cc1 | inactive
CCN(C(=O)COC(=O)/C=C/c1ccccc1)C1CCCCC1 | inactive
Cc1cccc(N(Cc2ccccc2)C(=O)CCl)c1 | inactive
COc1ccccc1NC(=O)[C@H](COCc1ccccc1)NC(=O)OC(C)(C)C | inactive
CCn1c(SCC(=O)N(C)C2CCS(=O)(=O)C2)nnc1-c1cccs1 (stereo unspecified) | inactive
CN(C(=O)CCNC(=O)Cn1cnc2ccccc2c1=O)c1ccccc1F | inactive
CSc1ccccc1NC(=O)C1=CC(c2ccc(C)cc2)=NS(=O)(=O)N1C | inactive
CCOc1ccc(NC(=S)Nc2ccc(OC(F)(F)F)cc2)cc1 | inactive
Cc1[nH]c(=O)c(C#N)cc1-c1csc(-c2ccccc2)n1 | inactive
COC(=O)CCC(=O)NNC(=O)c1cccc(Br)c1 | inactive
COc1ccccc1CCC(=O)OCC(=O)Nc1cccc(S(=O)(=O)N2CCOCC2)c1 | inactive
CCOC(=O)C1=C(C)N(CCC(=O)O)C(=O)NC1c1ccccc1Cl (stereo unspecified) | inactive
COc1ccc(/C=C(\C#N)C(=O)Nc2cc(C)c(Cl)cc2OC)cc1O | inactive

SMILES | outcome
CSc1nccn1C(=O)c1ccccc1[N+](=O)[O-] | inactive
Cc1ccc(-n2cc(C(=O)c3ccccc3O)cn2)cc1 | inactive
O=C(CSc1nc2ccccc2s1)N/N=C/c1ccccc1C(=O)O | inactive
CC(C)c1ccccc1-n1c(-c2cccnc2)n[nH]c1=S | inactive
COc1ccccc1NC(=O)Cn1c(=O)c(N(C)C)c(N)n(C)c1=O | inactive
COCCn1c(=O)[nH]c2cc(C(=O)NC3CCCCCC3)ccc2c1=O | inactive
COc1cccc(NC(=O)CCSc2nnc3scc(-c4ccccc4)n23)c1 | inactive
CCCC(NC(=O)COc1cc2c(c3oc(=O)cc(C)c13)CCC(C)(C)O2)C(=O)O (stereo unspecified) | inactive
CC(C(=O)NC1CC(C)(C)NC(C)(C)C1)c1ccc([N+](=O)[O-])cc1 (stereo unspecified) | inactive
CC(=O)c1cccc(NC(=O)CN2C(=O)c3ccccc3C2=O)c1 | inactive
CCOc1ccc(/C=N/NC(=O)c2ccc(Cn3cc([N+](=O)[O-])cn3)o2)cc1 | inactive
NC(=S)N/N=C1\CC(n2nnnc2-c2ccccc2Cl)C2COC1O2 (stereo unspecified) | inactive
COc1ccc(/C=N/Nc2nc(C)cc(=O)[nH]2)cc1OC | inactive
COc1ccc(-c2nc(CNS(=O)(=O)c3ccc(OC)c(OC)c3)cs2)cc1 | inactive
Cc1cccc(N2CCN(Cc3nc(-c4ccccc4Cl)oc3C)CC2)n1 | inactive
O=C(N/N=C/c1ccccn1)c1ccc([N+](=O)[O-])cc1 | inactive
Oc1ccc(Br)cc1/C=N/Nc1ccccn1 | inactive
CCOC(=O)C[n+]1c(C)csc1C | inactive
CCOc1ccc(NC(=O)C(C)NS(=O)(=O)c2ccc(NC(C)=O)cc2)cc1 (stereo unspecified) | inactive
Cc1ccc(Cn2c(Sc3ncccn3)nc3c2c(=O)[nH]c(=O)n3C)cc1 | inactive
Cc1nccn1Cc1cccc2ccccc12 | inactive
CC(=O)NCCNC(=O)c1ccc(CSc2nc3ccccc3s2)cc1 | inactive
Cc1cc(=O)[nH]c2c1c(=O)[nH]n2C1CC(C)N(C)CC1C (stereo unspecified) | inactive
